Inconclusive results are not listed. Calls of active or inactive are those of the source. Calls follow the shape of the dose curve; as a rule, active = well fitted cell-killing curve with a large enough effect; inconclusive = small, poorly fitted or top-dose-only effect, or effect the other way; inactive = flat fitted curve, though single readings scatter.
Experiments:
Experiment in all cases: Primary qHTS to identify gynecologic anti-cancer compounds using libraries of approved drugs and bioactive compounds (AID 1345084); also: nearly all actives have a fitted effect of over 55% in size
Conditions in all cases: Gynecologic cancer cell panel viability, ATPlite luminescence, 48 h; series mostly up to 57.5 µM
OV90 = test system: OV90
Method in brief: (§1)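 Cells, 1,000 per well, were allowed to settle for 16 h at 37 C before compound addition. Five concentrations were tested for 48 h, and viability was read by ATPlite luminescence after 15 min at room temperature.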

PA-1 = test system: PA-1
Method in brief: as §1

SKOV3 = test system: SKOV3
Method in brief: as §1

Tov-21-G = test system: Tov-21-G
Method in brief: as §1

Tov112D = test system: Tov112D
Method in brief: as §1
% is scaled to controls: 0 for no effect and ±100 for the full control effect.

C=C1[C@H]2CC[C@]3(O)[C@@](CC[C@@H]4[C@](C)(C(=O)O)CCC[C@]43C)(C2)[C@H]1OC(=O)/C(C)=C\C
inactive: Potency (OV90) | Potency (PA-1) | Potency (SKOV3) | Potency (Tov-21-G) | Potency (Tov112D)

CCC(C)(O)C(O)C(=O)OCc1ccc(O[C@@H]2O[C@H](CO)[C@@H](O)[C@H](O)[C@H]2O)cc1 (stereo not given in full)
inactive: Potency (OV90) | Potency (PA-1) | Potency (SKOV3) | Potency (Tov-21-G) | Potency (Tov112D)

CC1CCC2C(C(=O)O)=CC3CC(C)(C)CC132 (stereo not given)
inactive: Potency (OV90) | Potency (PA-1) | Potency (SKOV3) | Potency (Tov-21-G) | Potency (Tov112D)

COC(=O)C[C@@H]1C(C(=O)O)=CO[C@@H](O[C@@H]2O[C@H](CO)[C@@H](O)[C@H](O)[C@H]2O)/C1=C\COC(=O)/C=C\c1ccccc1
inactive: Potency (OV90) | Potency (PA-1) | Potency (SKOV3) | Potency (Tov-21-G) | Potency (Tov112D)

O=C(NCc1ccc(OC(F)(F)F)cc1)C1c2ccccc2C(=O)N1C1CCOCC1 (stereo not given)
inactive: Potency (OV90) | Potency (PA-1) | Potency (SKOV3) | Potency (Tov-21-G) | Potency (Tov112D)

NCc1c[nH]c(=S)n1C1CCc2c(F)cc(F)cc2C1 (stereo not given)
inactive: Potency (OV90) | Potency (PA-1) | Potency (SKOV3) | Potency (Tov-21-G) | Potency (Tov112D)

CC(C)(C)NCc1cc(Nc2ccnc3cc(Cl)ccc23)c2c(c1O)CCCC2
inactive: activity change, negative = cytotoxicity (OV90) 12.6% [at 0.462 µM] | activity change, negative = cytotoxicity (PA-1) 0.938% [at 0.462 µM] | activity change, negative = cytotoxicity (SKOV3) 4.41% [at 0.462 µM] | activity change, negative = cytotoxicity (Tov-21-G) 8.34% [at 0.462 µM] | activity change, negative = cytotoxicity (Tov112D) 20.2% [at 0.462 µM]

C[C@@H]1CC[C@]2(C(=O)O[C@@H]3O[C@H](CO)[C@@H](O)[C@H](O)[C@H]3O)CC[C@]3(C)C(=CCC4[C@@]5(C)C[C@@H](O)[C@H](O)C(C)(C)C5CC[C@]43C)C2[C@]1(C)O (stereo not given in full)
inactive: Potency (OV90) | Potency (PA-1) | Potency (SKOV3) | Potency (Tov-21-G) | Potency (Tov112D)

COC1(CC(C)C)NC(=O)C(O)(Cc2ccccc2)NC1=O (stereo not given)
inactive: Potency (OV90) | Potency (PA-1) | Potency (SKOV3) | Potency (Tov-21-G) | Potency (Tov112D)

C/C=C(\C)C(=O)O[C@@H]1CC2[C@@H](CC=C3C[C@@H](O[C@H]4C[C@H](OC)[C@H](O[C@H]5C[C@H](OC)[C@H](O[C@H]6C[C@H](OC)[C@H](O[C@H]7C[C@@H](OC)[C@H](O[C@@H]8O[C@H](CO)[C@@H](O)[C@H](O)[C@H]8O)[C@@H](C)O7)[C@@H](C)O6)[C@@H](C)O5)[C@@H](C)O4)CC[C@@]32C)[C@@]2(O)CC[C@H](C(C)=O)[C@@]12C (stereo not given in full)
inactive: activity change, negative = cytotoxicity (OV90) 3.72% [at 6.55 µM] | activity change, negative = cytotoxicity (PA-1) -8.02% [at 6.55 µM] | activity change, negative = cytotoxicity (SKOV3) -0.126% [at 6.55 µM] | activity change, negative = cytotoxicity (Tov-21-G) 2.08% [at 6.55 µM] | activity change, negative = cytotoxicity (Tov112D) -2.78% [at 6.55 µM]

C=C1CC23CCC4[C@@](C)(CCC[C@@]4(C)C(=O)O)C2CCC1C3 (stereo not given in full)
inactive: Potency (OV90) | Potency (PA-1) | Potency (SKOV3) | Potency (Tov-21-G) | Potency (Tov112D)

CO[C@@H]1CC[C@H](OC[C@]2(COC(=O)c3ccc(C)[nH]3)[C@H](OC(C)=O)CC[C@@]3(C)[C@@H]4CC=C(C)[C@@H](C5=C(O)C(=O)OC5O)[C@]4(C)CC[C@@H]32)O[C@H]1C (stereo not given in full)
inactive: Potency (OV90) | Potency (PA-1) | Potency (SKOV3) | Potency (Tov-21-G) | Potency (Tov112D)

COC(=O)CC[C@@H](C)[C@H]1CC[C@H]2[C@@H]3CC(=O)[C@H]4C[C@H](OC(C)=O)CC[C@]4(C)[C@H]3CC[C@]12C
inactive: Potency (OV90) | Potency (PA-1) | Potency (SKOV3) | Potency (Tov-21-G) | Potency (Tov112D)

C[C@@H]1C(=O)O[C@H]2CC34[C@H]5C[C@@H](C(C)(C)C)C36[C@@H](OC(=O)[C@@H]6O)O[C@@]4(C(=O)O5)[C@]21O (stereo not given in full)
inactive: Potency (OV90) | Potency (PA-1) | Potency (SKOV3) | Potency (Tov-21-G) | Potency (Tov112D)

C=CC1C(O[C@@H]2O[C@H](CO)[C@@H](O)[C@H](O)[C@H]2O)OC=C(C(=O)OC)C1Cc1nccc2c1[nH]c1ccccc12 (stereo not given in full)
inactive: Potency (OV90) | Potency (PA-1) | Potency (SKOV3) | Potency (Tov-21-G) | Potency (Tov112D)

C=C(C)[C@@H]1CC[C@](C)(O)[C@@H](OC(=O)c2ccccc2)C1
inactive: Potency (OV90) | Potency (PA-1) | Potency (SKOV3) | Potency (Tov-21-G) | Potency (Tov112D)

CCOC(=O)[C@H](CCc1ccccc1)CC1(C(=O)N[C@H]2CCc3ccccc3N(CC(=O)O)C2=O)CCCC1
inactive: Potency (OV90) | Potency (PA-1) | Potency (SKOV3) | Potency (Tov-21-G) | Potency (Tov112D)

CC(C)(C)NCC(O)COc1cccc2c1CCCC2=O (stereo not given)
inactive: Potency (OV90) | Potency (PA-1) | Potency (SKOV3) | Potency (Tov-21-G) | Potency (Tov112D)

CC(=O)O[C@@H]1[C@H](O[C@@H]2O[C@H](CO)[C@@H](O)[C@H](O)[C@H]2O)[C@@H](O[C@@H]2O[C@@H](C)[C@H](O)[C@@H](O[C@@H]3O[C@H](CO)[C@@H](O)[C@H](O)[C@H]3O)[C@H]2O)[C@H](OC(=O)C23CCC4(C)C(=CCC5C6(C)CC(O)C(O[C@@H]7O[C@H](C(=O)O)[C@@H](O)[C@H](O)[C@H]7O)C(C)(C(=O)O)C6CCC54C)C2CC(C)(C)CC3O)O[C@@H]1C (stereo not given in full)
inactive: activity change, negative = cytotoxicity (OV90) 8.45% [at 6.55 µM] | activity change, negative = cytotoxicity (PA-1) 25.5% [at 6.55 µM] | activity change, negative = cytotoxicity (SKOV3) 2.37% [at 6.55 µM] | activity change, negative = cytotoxicity (Tov-21-G) 4.93% [at 6.55 µM] | activity change, negative = cytotoxicity (Tov112D) 4.44% [at 6.55 µM]

CC(C)(OC1OC(CO)C(O)C(O)C1O)C1CCC(O)(CO)C2CC(O)C(C)(O)C2C1 (stereo not given)
inactive: Potency (OV90) | Potency (PA-1) | Potency (SKOV3) | Potency (Tov-21-G) | Potency (Tov112D)

CC1(C)CC2C3=CCC4C5(C)CCC(OC6OC(CO)C(O)C(OC7OC(CO)C(O)C(OC8OC(CO)C(O)C(OC9OC(COC%10OC(CO)C(O)C(O)C%10O)C(O)C(O)C9O)C8O)C7O)C6O)C(C)(C)C5CCC4(C)C3(C)CCC2(C(=O)O)CC1O (stereo not given)
inactive: activity change, negative = cytotoxicity (OV90) 0.668% [at 6.55 µM] | activity change, negative = cytotoxicity (PA-1) 1.44% [at 6.55 µM] | activity change, negative = cytotoxicity (SKOV3) 0% [at 6.55 µM] | activity change, negative = cytotoxicity (Tov-21-G) -2.7% [at 6.55 µM] | activity change, negative = cytotoxicity (Tov112D) 1.66% [at 6.55 µM]

CCn1nnnc1NCc1ccc(C(C)C)cc1
inactive: Potency (OV90) | Potency (PA-1) | Potency (SKOV3) | Potency (Tov-21-G) | Potency (Tov112D)

C=C1CC2C3(C)C(O)CC(=O)C(C)(C)C3C(OC(C)=O)C(OC(C)=O)C2(C)C2C(=O)OC(C)(C(=O)OC)C(=O)C12C (stereo not given)
inactive: Potency (OV90) | Potency (PA-1) | Potency (SKOV3) | Potency (Tov-21-G) | Potency (Tov112D)

CC(=O)N1c2ccccc2C2(O)CC3C(=O)NC(CC(C)C)C(=O)N3C12 (stereo not given)
inactive: Potency (OV90) | Potency (PA-1) | Potency (SKOV3) | Potency (Tov-21-G) | Potency (Tov112D)

COc1cc(C2Oc3c(OC)cc(CCCO[C@@H]4O[C@H](CO)[C@@H](O)[C@H](O)[C@H]4O)cc3C2CO)ccc1O (stereo not given in full)
inactive: Potency (OV90) | Potency (PA-1) | Potency (SKOV3) | Potency (Tov-21-G) | Potency (Tov112D)

CC(=O)O[C@@H]1C[C@@]23C[C@@]24CC[C@H](OC2OC[C@@H](O)[C@H](O)[C@H]2O)C(C)(C)[C@@H]4CC[C@H]3[C@]2(C)CC3OC4(C[C@@H](C)C3[C@@]12C)OCC1(C)OC14 (stereo not given in full)
inactive: Potency (OV90) | Potency (PA-1) | Potency (SKOV3) | Potency (Tov-21-G) | Potency (Tov112D)

COc1ccc(/C=C/C(=O)O[C@@H]2[C@@H](OC(C)=O)[C@@H](OC(C)=O)[C@H](O[C@H]3[C@@H]4C=CO[C@@H](O[C@@H]5O[C@H](CO)[C@@H](O)[C@H](O)[C@H]5O)[C@@H]4[C@@]4(CO)O[C@@H]34)O[C@H]2C)cc1O
inactive: Potency (OV90) | Potency (PA-1) | Potency (SKOV3) | Potency (Tov-21-G) | Potency (Tov112D)

C=C1CC2(C(=O)O)CC1CCC2C1(C)CCCC2(C)C(=O)OC(O)C21 (stereo not given)
inactive: Potency (OV90) | Potency (PA-1) | Potency (SKOV3) | Potency (Tov-21-G) | Potency (Tov112D)

COc1cccc2c1CCC[C@H]2CN(C)CCc1ccc2ccoc2c1
inactive: Potency (OV90) | Potency (PA-1) | Potency (SKOV3) | Potency (Tov-21-G) | Potency (Tov112D)

CC(NCc1ccc(OCc2cccc(F)c2)cc1)C(N)=O (stereo not given)
inactive: Potency (OV90) | Potency (PA-1) | Potency (SKOV3) | Potency (Tov-21-G) | Potency (Tov112D)

C/C=C1/[C@H](O[C@@H]2O[C@H](CO)[C@@H](O)[C@H](O)[C@H]2O)OC=C(C(=O)OC)[C@H]1CC(=O)O[C@@H]1O[C@H](CO)[C@@H](O)[C@H](O)[C@H]1O
inactive: Potency (OV90) | Potency (PA-1) | Potency (SKOV3) | Potency (Tov-21-G) | Potency (Tov112D)

C/C=C/C=C/C=C/C(=O)O[C@@H]1[C@@H](OC)C2=C(C(=O)N(C(C)C(=O)O)C2)[C@@]2(C)CCCC(C)(C)[C@H]12 (stereo not given in full)
inactive: Potency (OV90) | Potency (PA-1) | Potency (SKOV3) | Potency (Tov-21-G) | Potency (Tov112D)

COc1cc([C@@H]2Oc3c(OC)cc(CCCO)cc3[C@@H]2CO[C@@H]2O[C@H](CO)[C@@H](O)[C@H](O)[C@H]2O)ccc1O
inactive: Potency (OV90) | Potency (PA-1) | Potency (SKOV3) | Potency (Tov-21-G) | Potency (Tov112D)

— PubChem BioAssay (NCATS)
